Data published in PubChem BioAssay (NCI).
Compounds without any hit were thinned out: in the full panel of roughly 83,000, 20% have a hit.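 Values shown are percent growth following 48 h exposure of cells in 96-well plates to a single concentration of compound; below 10 was considered active.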 Active and inactive are the calls of the source.

Columns and labels:
Assay in all cases: NCI-60 one-dose screen, 48 h (100 = growth as untreated, 0 = no growth, -100 = all killed)
Settings in all cases: 10 µM unless noted
HCT-15 colon = test system: HCT-15 colon
HT29 colon = test system: HT29 colon
SNB-75 CNS = test system: SNB-75 CNS
SNB-19 CNS = test system: SNB-19 CNS
U251 CNS = test system: U251 CNS
PC-3 prostate = test system: PC-3 prostate
SK-MEL-5 melanoma = test system: SK-MEL-5 melanoma
UACC-62 melanoma = test system: UACC-62 melanoma
LOX IMVI melanoma = test system: LOX IMVI melanoma
SK-MEL-2 melanoma = test system: SK-MEL-2 melanoma
EKVX NSCLC = test system: EKVX NSCLC
SN12C renal = test system: SN12C renal
UO-31 renal = test system: UO-31 renal
TK-10 renal = test system: TK-10 renal
ACHN renal = test system: ACHN renal
CAKI-1 renal = test system: CAKI-1 renal
A498 renal = test system: A498 renal
CCRF-CEM leukemia = test system: CCRF-CEM leukemia
MOLT-4 leukemia = test system: MOLT-4 leukemia
SK-MEL-28 melanoma = test system: SK-MEL-28 melanoma

Measured: growth

COc1cc(OC)c(/C=C/S(=O)(=O)Cc2ccc(OC)c(NCC(=O)NO)c2)c(OC)c1
inactive: HCT-15 colon 12.9% | SNB-75 CNS 27.6% | SNB-19 CNS 18.5% | U251 CNS 13.4% | PC-3 prostate 22.7% | UACC-62 melanoma 12.4% | SK-MEL-2 melanoma 51.1% | EKVX NSCLC 34.4% | SN12C renal 19.2% | UO-31 renal 35.4% | TK-10 renal 65% | ACHN renal 27.9% | CAKI-1 renal 25.7% | CCRF-CEM leukemia 14.8% | MOLT-4 leukemia 16.5%
active: HT29 colon 5.84% | SK-MEL-5 melanoma -30.6% | LOX IMVI melanoma 8.14% | A498 renal -11.7%

COc1ccc2[nH]cc(/C=N/Nc3nc4ccccc4s3)c2c1
inactive: HCT-15 colon 22.9% | HT29 colon 59.9% | SNB-75 CNS 66.5% | SNB-19 CNS 80% | U251 CNS 55.7% | PC-3 prostate 33.2% | SK-MEL-5 melanoma 83.7% | UACC-62 melanoma 73.1% | LOX IMVI melanoma 30.7% | SK-MEL-2 melanoma 80.5% | EKVX NSCLC 50% | SN12C renal 69.6% | UO-31 renal 37.4% | TK-10 renal 103% | ACHN renal 63.9% | CAKI-1 renal 41.3% | A498 renal 63.4% | CCRF-CEM leukemia 47.3% | MOLT-4 leukemia 35.9%

CC1(COc2ccc3ncc(C#Cc4cncc(C(=O)Nc5cccc(C(F)(F)F)c5)c4)n3n2)COC1
inactive: HCT-15 colon 86.1% | HT29 colon 82.1% | SNB-75 CNS 63% | SNB-19 CNS 82.8% | U251 CNS 91.3% | PC-3 prostate 95.5% | SK-MEL-5 melanoma 79.4% | UACC-62 melanoma 72.9% | LOX IMVI melanoma 65.6% | SK-MEL-28 melanoma 86.8% | EKVX NSCLC 101% | SN12C renal 61.9% | UO-31 renal 58.2% | TK-10 renal 128% | ACHN renal 72.4% | CAKI-1 renal 81.7% | CCRF-CEM leukemia 88.4% | MOLT-4 leukemia 84.9%

CC(C)(C)CC(C)(C)n1nnnc1C(Nc1nccs1)c1cc2cccc3ccc4cccc1c4c32 (centres undefined)
inactive: HCT-15 colon 94.9% | HT29 colon 104% | SNB-75 CNS 91.5% | SNB-19 CNS 89.9% | U251 CNS 98.1% | PC-3 prostate 96.9% | SK-MEL-5 melanoma 100% | UACC-62 melanoma 68.4% | LOX IMVI melanoma 97% | SK-MEL-28 melanoma 101% | EKVX NSCLC 97.2% | SN12C renal 99.4% | UO-31 renal 87.9% | TK-10 renal 108% | ACHN renal 96.1% | CAKI-1 renal 75.9% | CCRF-CEM leukemia 106% | MOLT-4 leukemia 121%

CCC(NC(c1cc2cccc3ccc4cccc1c4c32)c1nnnn1C(C)(C)C)C1CCCCC1 (centres undefined)
inactive: HCT-15 colon 38.4% | HT29 colon 69.4% | SNB-75 CNS 75.6% | SNB-19 CNS 68.9% | U251 CNS 53.8% | PC-3 prostate 45.8% | UACC-62 melanoma 49.6% | LOX IMVI melanoma 47.6% | SK-MEL-28 melanoma 80.3% | EKVX NSCLC 92.1% | SN12C renal 80.8% | UO-31 renal 72.1% | TK-10 renal 80.6% | ACHN renal 54.5% | CAKI-1 renal 63.1% | CCRF-CEM leukemia 58.1% | MOLT-4 leukemia 47.2%
active: SK-MEL-5 melanoma 6.39%

Nc1ncc(-c2ccc(NS(=O)(=O)c3ccc(Cl)c(Cl)c3)cc2)[nH]1
inactive: HCT-15 colon 94.6% | HT29 colon 107% | SNB-75 CNS 90.9% | SNB-19 CNS 87.7% | U251 CNS 92.3% | PC-3 prostate 76.5% | SK-MEL-5 melanoma 97.2% | UACC-62 melanoma 78.2% | LOX IMVI melanoma 89.5% | SK-MEL-28 melanoma 99.3% | SK-MEL-2 melanoma 105% | SN12C renal 90.9% | UO-31 renal 76.3% | TK-10 renal 80% | ACHN renal 95.7% | CAKI-1 renal 71.6% | A498 renal 85.1% | CCRF-CEM leukemia 55.2% | MOLT-4 leukemia 73.9%

Cc1ccc(CSc2nc(-c3ccc(Cl)cc3)c(C#N)c(N3CCOCC3)n2)cc1
inactive: HCT-15 colon 95.9% | HT29 colon 91.2% | SNB-75 CNS 108% | SNB-19 CNS 95.4% | U251 CNS 96.7% | PC-3 prostate 80.3% | SK-MEL-5 melanoma 96.5% | UACC-62 melanoma 73.1% | LOX IMVI melanoma 96.6% | SK-MEL-28 melanoma 93.8% | EKVX NSCLC 95.1% | SN12C renal 98.1% | UO-31 renal 86.1% | TK-10 renal 105% | ACHN renal 98.9% | CAKI-1 renal 76.4% | MOLT-4 leukemia 85%
active: CCRF-CEM leukemia 1.17%

Cc1cc(C)c(N2C(=O)CC(Nc3ccc(Cl)cc3Cl)C2=O)c(C)c1 (centres undefined)
inactive: HCT-15 colon 102% | HT29 colon 107% | SNB-75 CNS 93% | SNB-19 CNS 98.5% | U251 CNS 104% | PC-3 prostate 94.8% | SK-MEL-5 melanoma 103% | UACC-62 melanoma 91.4% | LOX IMVI melanoma 96% | SK-MEL-28 melanoma 102% | EKVX NSCLC 102% | SN12C renal 98.2% | UO-31 renal 85.9% | TK-10 renal 109% | ACHN renal 103% | CAKI-1 renal 87.6% | CCRF-CEM leukemia 105% | MOLT-4 leukemia 103%

Nc1nc(-c2cccc([N+](=O)[O-])c2)c(N=Nc2cccc([N+](=O)[O-])c2)s1
active: SNB-75 CNS -8.63% | U251 CNS -43% | TK-10 renal 7.2%
inactive: HCT-15 colon 62% | HT29 colon 94.2% | SNB-19 CNS 20.9% | PC-3 prostate 74.7% | SK-MEL-5 melanoma 63.9% | UACC-62 melanoma 54.7% | LOX IMVI melanoma 13.4% | SK-MEL-28 melanoma 61.3% | EKVX NSCLC 78.1% | SN12C renal 22.5% | UO-31 renal 13.5% | ACHN renal 11.5% | CAKI-1 renal 34.5% | CCRF-CEM leukemia 95.2% | MOLT-4 leukemia 112%

CN1CCN(c2nc(-c3csc(-c4ccccc4)n3)cc3ccccc23)CC1
inactive: SNB-75 CNS 70.5% | SNB-19 CNS 66.1% | U251 CNS 36.7% | PC-3 prostate 28.9% | SK-MEL-5 melanoma 58.7% | EKVX NSCLC 63.5% | SN12C renal 50.2% | UO-31 renal 43.6% | TK-10 renal 73.3% | ACHN renal 16.1% | CAKI-1 renal 21.2% | CCRF-CEM leukemia 14.2%
active: HCT-15 colon -48.6% | HT29 colon -52% | UACC-62 melanoma -38.4% | LOX IMVI melanoma -80.7% | SK-MEL-28 melanoma -25.2% | MOLT-4 leukemia 4.08%

Nc1nc(-c2cccc([N+](=O)[O-])c2)c(N=Nc2ccc(Br)cc2)s1
active: HCT-15 colon 0.133% | SNB-75 CNS -27.9% | U251 CNS -89.3% | PC-3 prostate 2.83% | SK-MEL-5 melanoma -38.5% | UACC-62 melanoma -37.8% | LOX IMVI melanoma -84% | SK-MEL-28 melanoma 4.69% | EKVX NSCLC 8.7% | SN12C renal -26.8% | UO-31 renal -80.3% | TK-10 renal -96.2% | ACHN renal -96.7% | CAKI-1 renal -87.9%
inactive: HT29 colon 30.1% | SNB-19 CNS 29.9% | MOLT-4 leukemia 29.5%

COc1ccc(Cn2cc3c(c2-c2cc(OC)c(OC)c(OC)c2)CCc2c(CN4CCCC4)noc2-3)cc1
active: HT29 colon 8.73% | SNB-75 CNS -2.12% | A498 renal -1.61%
inactive: HCT-15 colon 21.1% | SNB-19 CNS 22% | U251 CNS 22.4% | PC-3 prostate 29% | SK-MEL-5 melanoma 20.7% | UACC-62 melanoma 15.8% | LOX IMVI melanoma 34.6% | SK-MEL-2 melanoma 57.1% | EKVX NSCLC 38.1% | SN12C renal 36.6% | UO-31 renal 35.9% | TK-10 renal 69.6% | ACHN renal 45.7% | CAKI-1 renal 35.9% | CCRF-CEM leukemia 16.3% | MOLT-4 leukemia 18.3%

CC1(C)NCCC[C@]2(C)[C@H]3C/C(=N\O)C4[C@@H]5C[C@@](C)(CO)CC[C@]5(C)CC[C@@]4(C)[C@]3(C)CC[C@@H]12 (some centres undefined)
inactive: HCT-15 colon 93.1% | HT29 colon 88.9% | SNB-75 CNS 75.1% | SNB-19 CNS 96.6% | U251 CNS 87.3% | PC-3 prostate 88.9% | SK-MEL-5 melanoma 98.7% | UACC-62 melanoma 95.2% | LOX IMVI melanoma 101% | SK-MEL-28 melanoma 103% | SK-MEL-2 melanoma 101% | SN12C renal 94.1% | UO-31 renal 90.2% | ACHN renal 101% | CAKI-1 renal 85.8% | A498 renal 96.1% | CCRF-CEM leukemia 91.9% | MOLT-4 leukemia 80.5%

C[C@@H]1C[C@H]2C(=O)O[C@@H](C)C(NC(=O)[C@H](Cc3cc(F)cc(F)c3)NC(=O)Nc3ccc(Cl)cc3F)C(=O)N3CCC[C@H]3C(=O)N3CCCC[C@H]3C(=O)N[C@@H](CO)C(=O)N2C1 (some centres undefined)
inactive: HCT-15 colon 13.2% | HT29 colon 35.3% | SNB-75 CNS 30.8% | SNB-19 CNS 28.1% | U251 CNS 30% | PC-3 prostate 15.5% | UACC-62 melanoma 29.5% | LOX IMVI melanoma 29.5% | SK-MEL-28 melanoma 43.9% | EKVX NSCLC 30.9% | SN12C renal 21.5% | UO-31 renal 34.9% | TK-10 renal 54.7% | ACHN renal 31.9% | CAKI-1 renal 17.5% | CCRF-CEM leukemia 32.7% | MOLT-4 leukemia 36.5%
active: SK-MEL-5 melanoma -2.76%

Nc1nc(-c2cccc([N+](=O)[O-])c2)c(N=Nc2ccccc2)s1
inactive: HCT-15 colon 38.3% | HT29 colon 61.3% | SNB-75 CNS 63.2% | SNB-19 CNS 81.2% | U251 CNS 54.3% | PC-3 prostate 51.2% | SK-MEL-5 melanoma 42.5% | UACC-62 melanoma 64% | LOX IMVI melanoma 53.5% | SK-MEL-28 melanoma 65% | SN12C renal 71% | UO-31 renal 62.2% | TK-10 renal 81.7% | CAKI-1 renal 39.3% | CCRF-CEM leukemia 48.4% | MOLT-4 leukemia 50.8%

Cc1cc(S(=O)(=O)N(C)C)cc(NCC(=O)NC(=O)NCC(C)C)c1C
inactive: HCT-15 colon 110% | HT29 colon 114% | SNB-75 CNS 45% | SNB-19 CNS 105% | U251 CNS 108% | PC-3 prostate 101% | SK-MEL-5 melanoma 96.5% | UACC-62 melanoma 91.8% | LOX IMVI melanoma 96.4% | SK-MEL-28 melanoma 102% | SK-MEL-2 melanoma 105% | SN12C renal 87.9% | UO-31 renal 57.1% | TK-10 renal 68.2% | ACHN renal 94.4% | CAKI-1 renal 64.3% | A498 renal 51.7% | MOLT-4 leukemia 96.1%
